Results on five compounds are retold here after ChEMBL document CHEMBL1157539, “Thousands of chemical starting points for antimalarial lead identification” (Nature, 2010).

The term Inhibition denotes the share of the control response that was lost under treatment.

Type in all cases: functional
The subject of assay [1] is Plasmodium falciparum. Put plainly: GSK_TCMDC: Inhibition of Plasmodium falciparum 3D7 in whole red blood cells, using parasite LDH activity as an index of growth. Test compounds present at 2uM.
Assay [2] concerns Plasmodium falciparum. Put plainly: GSK_TCMDC: Inhibition of Plasmodium falciparum Dd2 in whole red blood cells, using parasite LDH activity as an index of growth. Test compounds present at 2uM.
The subject of a further assay is HepG2. Put plainly: GSK_TCMDC: Percent inhibition of human HepG2 cell line. Test compounds present at 10uM.

For `CC(C)NC(=O)c1cccc(-c2cccc(OCCN3CCSCC3c3ccccc3)c2)c1` (stereo not given), the Inhibition with Plasmodium falciparum [1] is on record as 89%; with Plasmodium falciparum [2] it was 45%; with HepG2, 24%.

Turning to `O=C(Nc1ccc(-c2cccc(-c3nc4cc(C(F)(F)F)ccc4[nH]3)c2)cc1)Nc1ccc(F)c(F)c1F`, the Inhibition with Plasmodium falciparum [1] came out at 99%; in the assay with Plasmodium falciparum [2], 85%; in the assay on HepG2, 58%.

In the case of `Cc1cccc2nc(-c3ccc(-c4ccc(CN5CCN(CC6CCCN(C)C6)CC5)cc4)cc3)[nH]c12.O=C(O)C(F)(F)F` (stereo not given), the Inhibition was 100% with Plasmodium falciparum [1], 99% in the assay with Plasmodium falciparum [2] and 91% in the assay on HepG2.

With `N#Cc1cccc(COC(=O)C2=C(COc3ccccc3Cl)NC(=O)NC2c2c[nH]c3cnccc23)c1` (stereo not given), the Inhibition in the assay with Plasmodium falciparum [1] was found to be 99%; with Plasmodium falciparum [2], 0%; in the assay with HepG2, 0%.

`CC(C)(C)c1ccc(NC(=O)c2ccc(CN3CCCN(Cc4ccsc4)CC3)cc2)cc1.O=C(O)C(F)(F)F`: the Inhibition with Plasmodium falciparum [1] came out at 96%; with Plasmodium falciparum [2], 0%; in the assay with HepG2, 50%.
